The values that follow come from PubChem BioAssay (NCATS).

Inconclusive results are not listed. A call without a number means that no potency is given here. Activity calls are given as the source filed them. The call rests on the fitted dose curve.

One test can be described thus: Primary qHTS for inhibitors of MERS-S pseudo-typed particle cell entry (AID 1479149). Further: nearly all actives have a fitted effect of over 60% in size. The conditions noted are these: MERS-S pseudotyped particle entry, luciferase; series mostly up to 57.1 µM. (Quantitative high-throughput screening tests each substance at several concentrations.)
Turning to `NCC1CCC(C(=O)O)CC1` (stereo not drawn), the activity change, negative = inhibition is 2.4% [at 11.4 µM] (inactive).

As for `CC(/C=C/C=C(\C)C(=O)O[C@@H]1O[C@H](CO[C@@H]2O[C@H](CO)[C@@H](O)[C@H](O)[C@H]2O)[C@@H](O)[C@H](O)[C@H]1O)=C\C=C\C=C(C)\C=C\C=C(/C)C(=O)O[C@@H]1O[C@H](CO[C@@H]2O[C@H](CO)[C@@H](O)[C@H](O)[C@H]2O)[C@@H](O)[C@H](O)[C@H]1O`, the Potency result was “inactive”.

For the molecule `O=C(Nc1c(Cl)cncc1Cl)c1ccc(OC(F)F)c(OCC2CC2)c1`, the Potency entry is “inactive”.

Turning to `CC1=C(/C=C/C(C)=C/C=C/C(C)=C/C=C/C=C(C)/C=C/C=C(C)/C=C/C2=C(C)C[C@@H](O)CC2(C)C)C(C)(C)C[C@H](O)C1`, the Potency result is “inactive”.

Consider `C[C@@H](O)[C@H]1C(=O)N2C(C(=O)OCOC(=O)C(C)(C)C)=C(SC3CN(C4=NCCS4)C3)[C@H](C)[C@H]12`, for which the Potency entry is “inactive”.

Consider `CC(CC=O)CCCC(C)(C)O` (stereo not drawn), for which the Potency entry was “inactive”.

On to `C[Se]CC[C@H](N)C(=O)O`, for which the Potency result was “inactive”.

In the case of `Cc1cc(O)c2c(c1)O[C@@]1(C)CC[C@H]3C(C)(C)CCCC34CO[C@@H]2[C@H]41` (stereo partly drawn), the Potency result is “inactive”.

Turning to `COc1cc2c(c(OC)c1OC)-c1c(cc3c(c1OC)OCO3)C[C@H](C)[C@@](C)(O)C2`, the Potency result is “inactive”.

A short description of the next test: Primary qHTS for Vero E6 cytotoxicity: counterscreen for inhibitors of SARS-S pseudo-typed particle cell entry (AID 1479150). The conditions noted are these: cell viability; series mostly up to 57.1 µM.
For `NCC1CCC(C(=O)O)CC1` (stereo not drawn), the outcome is “inactive [at 11.4 µM]”.

Regarding `CC(/C=C/C=C(\C)C(=O)O[C@@H]1O[C@H](CO[C@@H]2O[C@H](CO)[C@@H](O)[C@H](O)[C@H]2O)[C@@H](O)[C@H](O)[C@H]1O)=C\C=C\C=C(C)\C=C\C=C(/C)C(=O)O[C@@H]1O[C@H](CO[C@@H]2O[C@H](CO)[C@@H](O)[C@H](O)[C@H]2O)[C@@H](O)[C@H](O)[C@H]1O`, the outcome was inactive.

In the case of `O=C(Nc1c(Cl)cncc1Cl)c1ccc(OC(F)F)c(OCC2CC2)c1`, the call was inactive.

Take `CC1=C(/C=C/C(C)=C/C=C/C(C)=C/C=C/C=C(C)/C=C/C=C(C)/C=C/C2=C(C)C[C@@H](O)CC2(C)C)C(C)(C)C[C@H](O)C1`: the molecule was called inactive.

Take `C[C@@H](O)[C@H]1C(=O)N2C(C(=O)OCOC(=O)C(C)(C)C)=C(SC3CN(C4=NCCS4)C3)[C@H](C)[C@H]12`: the call was inactive.

Take `CC(CC=O)CCCC(C)(C)O` (stereo not drawn): the molecule was classed as inactive.

As for `C[Se]CC[C@H](N)C(=O)O`, the outcome was inactive.

With `Cc1cc(O)c2c(c1)O[C@@]1(C)CC[C@H]3C(C)(C)CCCC34CO[C@@H]2[C@H]41` (stereo partly drawn), the result was inactive.

As for `COc1cc2c(c(OC)c1OC)-c1c(cc3c(c1OC)OCO3)C[C@H](C)[C@@](C)(O)C2`, the outcome was inactive.
